# Test results from ChEMBL document CHEMBL4513216, “Probing the Open Global Health Chemical Diversity Library for Multistage-Active Starting Points for Next-Generation Antimalarials” (ACS Infect Dis, 2020).
# Among all 69,000 compounds or so, about 8,600 (12%) showed an effect of 50% or more. Only a selection was taken, and strong results are over-represented in it overall.
# System: Plasmodium berghei
# Assay: Screen against P. berghei liver stage (PbLuc), transformed with Luciferase, at 10uM
# Format: functional, HepG2
# Settings: tested at 10 uM
row,Structure (SMILES),INHIBITION
1,CCc1cc(CNC(=O)c2cc(NC(=O)C(C)C)ccc2Cl)[nH]n1,21.2%
2,O=C(c1ccc(O)cn1)N1CCOC(c2ccc(Cl)c(Cl)c2)C1 (stereo not given),-19.2%
3,CN1CC2(CCN(C(=O)CCCOCc3ccccc3)C2)OC1=O (stereo not given),12.4%
4,Cc1cc(C(=O)NC(C)Cc2ccc(N(C)C)cc2)n(C)n1 (stereo not given),44.7%
5,Cc1noc(C)c1CC(=O)NCCc1cccs1,-26.9%
6,CC(C)CN(C)c1ccc(C(=O)N2CCCC2c2cnn(C)c2)cn1 (stereo not given),52.1%
7,O=C(NCCN1CCOCC1)c1ccc(-c2ccc(F)cc2)nc1O,61.2%
8,CNc1ncc(CN(C)C(=O)[C@@]23CNC[C@@H]2CN(C(=O)C2CC2)C3)cn1,-149%
9,CC(=O)N1CCc2c(nc(N(C)C)nc2N(C)CCC2CCCCO2)C1 (stereo not given),-10.4%
10,O=C(COCC(F)(F)C(F)F)N1CCC(c2ncc[nH]2)CC1,40.6%
11,C[C@H](c1ccc(Cl)cc1)n1c(C2CC2)n[nH]c1=O,24.4%
12,CCn1cc(CN2CCCN(C(=O)c3sccc3C#N)CC2)cn1,24%
13,Cc1nc[nH]c1CN(C)CC1CCCN(CCc2ccc(Cl)cc2)C1 (stereo not given),33.7%
14,CN(C)S(=O)(=O)N1CCC(c2cccc(Cc3ccccc3Cl)n2)CC1,96%
15,O=C(O)c1c[nH]c2cc(NS(=O)(=O)c3cc(F)ccc3Cl)ccc12,-31.8%
16,O=C(N[C@H]1CCCC[C@@H]1O)c1cccc(-c2nc3ccccc3[nH]2)c1,-13.2%
17,Cc1nccn1CCC1CCCCN1Cc1ccncc1 (stereo not given),-57.8%
18,CO[C@@H]1CN(c2ccccc2)S(=O)(=O)[C@@]12CCN(C)C2,32.1%
19,CCC(O)CN(Cc1cccc(C(=O)N(C)C)c1)c1ccccc1 (stereo not given),2.93%
20,O=C(c1ccnc(C2CCNCC2)c1)N1CCCC(CO)C1 (stereo not given),23.9%
21,CN(C)C(=O)N1CCC2(CC1)CNc1ccc(F)cc12,49.1%
22,CCOC[C@]12COC[C@H]1CN(Cc1ccc(F)c(F)c1)C2,10.4%

row,Structure (SMILES),INHIBITION
1,CCS(=O)(=O)N1CCCC2(CCCN2C(=O)c2cn(C)cn2)C1 (stereo not given),61.9%
2,CCn1cc(CN2CCc3nc(N4CCOCC4)nc(O)c3CC2)cn1,29.6%
3,COC(=O)Cn1c(C)cc(=O)c2cc(F)ccc21,71.3%
4,O=C(c1cccnc1)N1CCC2(CNS(=O)(=O)c3cnccc3O2)C1 (stereo not given),37.5%
5,O[C@@H]1CC(CNCc2ccc(Cl)cc2)(COc2cccnc2)C[C@@H]1O (stereo not given in full),-26.2%
6,CC(C)NC(=O)N1CCC[C@H]1C(=O)NCCCc1cnn(C)c1,-34.6%
7,Cc1ccc2c(c1)SCC(=O)N2CC(=O)N1CCCC1c1cc(C)no1 (stereo not given),-40.6%
8,Fc1ccc(CN2CCC3(CC2)CCN(c2ncccn2)CC3)cc1,56.7%
9,CC(C)c1cc(NC(=O)CN2CCC(N3CCNC3=O)CC2)on1,17.3%
10,CCc1cccc(N2CCC(NC(=O)C3CCOCC3)CC2)c1,21.5%
11,CN(Cc1cccc(F)c1)C(=O)CN1CCOC(Cn2cccn2)C1 (stereo not given),-14.8%
12,Cn1cc(C2=CCN(CCC(=O)NCc3ccc(Cl)cc3)CC2)cn1,33.7%
13,CC(C)(CO)Nc1ccc(-c2nc(-c3ccccc3F)no2)cn1,91.3%
14,Cc1ccc(CNC2CCc3[nH]c(=O)ccc3C2)cc1C (stereo not given),40.1%
15,O=C(c1ncccn1)N1C[C@H]2CCC[C@@]2(COCc2cccnc2)C1,45.5%
16,CCOc1ccccc1CNCC1CCN(CC(C)O)CC1 (stereo not given),28.7%
17,COc1cc2nc3n(c(=O)c2cc1OC)CCN(C(=O)C1CCC1)CC3,23.4%
18,CC(NC(=O)CCn1cncn1)c1nnc2n1CCCCC2 (stereo not given),39.2%
19,CC(=O)Nc1ccc(Cl)c(C(=O)N(C)C(C)c2nccs2)c1 (stereo not given),61%
20,Cc1nc(CNC(=O)N2CCCC(c3ncc[nH]3)C2)sc1C (stereo not given),23.5%
21,O=C(Nc1cnccn1)[C@H]1COC[C@H]2CN(C3CCCC3)C[C@H]21,-14.6%
22,COc1c(CNC2CCCN(c3ncccn3)C2)c(C(C)C)nn1C (stereo not given),42.9%

row,Structure (SMILES),INHIBITION
1,CC(C)COCC1CN(Cc2cnn(C)c2)Cc2ncn(C)c21 (stereo not given),28.3%
2,O=C(O)CSc1nnc(-c2ccn[nH]2)n1-c1ccccc1C(F)(F)F,27.4%
3,CC(C)Oc1ncccc1CNC(=O)NC(C)c1cccs1 (stereo not given),43.6%
4,Cc1nc(CC(=O)N2CCC(c3nn(C)c4ncccc34)CC2)cs1,26.8%
5,CCN1CC(C(=O)N2CCc3cc(C(N)=O)n(C)c3C2)CCC1=O (stereo not given),54.5%
6,c1cc2c(cc1Cn1cc(C3CCOC3)nn1)OCO2 (stereo not given),17.6%
7,CS(=O)(=O)N1CCO[C@H]2[C@@H](Oc3ncccc3F)CC[C@@H]21,32.2%
8,N#Cc1cc(C(F)(F)F)ccc1NCC1CCS(=O)(=O)CC1,56.4%
9,Cn1cccc1C(=O)N1CCC(c2nnc(Cn3ccnc3)n2C)CC1,-10.3%
10,Cc1n[nH]cc1CNC1CCN(c2ccc(F)cc2)CC1,49.9%
11,O=C1CCNc2cc3c(cc2CN1CC1CC1)OCO3,13.1%
12,CC(=O)N1CCC(Cc2cnc(-c3c(C)nn(C)c3C)cn2)CC1,-26.2%
13,Cc1ccoc1C(=O)N1C[C@@H](OCC2CCOCC2)[C@H]2OCCC[C@H]21,57.1%
14,CCOc1cc(CN(C)CC(C)(C)O)ccc1OC(F)F,-2.13%
15,CC(C)CN1CC[C@@H]2[C@@H]1CCN2S(=O)(=O)c1cccs1,1.34%
16,O=C(NCC1CC1)C1CCC2(CCN(C(=O)c3ccco3)CC2)O1 (stereo not given),-25.8%
17,Cc1oc(-c2cccc(F)c2F)nc1CN(C)CCC(C)(C)O,16%
18,Cc1ncccc1Oc1nccnc1C1CCN(S(C)(=O)=O)CC1,32.3%
19,COCCN1CCC(NC(=O)Nc2cccc(F)c2)C1 (stereo not given),28.9%
20,COc1c(CNCc2ccnc(N3CCCC3)c2)c(C)nn1C,-8.3%
21,O=C(NCCc1coc(-c2ccc(F)cc2)n1)NC1CCC(O)CC1 (stereo not given),54.6%
22,O=C(CN1CCOC(Cn2cccn2)C1)NC(C1CC1)C1CC1 (stereo not given),58.2%

row,Structure (SMILES),INHIBITION
1,Cc1cccc(C(=O)N2CCCN(Cc3cscn3)CC2)c1,-33.7%
2,O=C(c1ccoc1)N1CCOCC2(CCN(C3CCOCC3)C2)C1 (stereo not given),34.4%
3,COc1ccc(CN2CCC3(CC2)CC(CC(=O)NC(C)C)CO3)cc1 (stereo not given),18.6%
4,CC(C)c1nnc2ccc(N3CCC(C(=O)Nc4nccs4)CC3)nn12,79.8%
5,COC(=O)N1CC[C@@]2(O)CCCC[C@H]2[C@@H]1c1ccc2c(c1)OCO2,42.3%
6,Cc1nc(CN(C)C(=O)c2ccc(Cn3cnnn3)cc2)cs1,16.5%
7,Cc1occc1C(=O)N1CCC2(CC1)CN(c1ccccn1)CCO2,14.8%
8,Cc1csc(CCCNc2ccc(S(N)(=O)=O)cc2C#N)n1,66.5%
9,Cc1ccc(-c2ccnc(N3CCC4(CC3)CNC(=O)C4)n2)c(C)n1,68.9%
10,CC(C)c1cc(NC(=O)CN2CCC(C(N)=O)CC2)on1,9.64%
11,Cc1nc(S(=O)(=O)N2CCCCc3ccccc32)cn1C,-49.3%
12,Cc1ccnc(NC(=O)CCNC(=O)c2ccccc2Cl)c1,30.2%
13,CC1=C(C#N)C(=O)N(C)C(=O)/C1=C\C1=Cc2ccccc2OC1,92.5%
14,CCC(C)NC(=O)Cn1c(Nc2cc(C)cc(C)c2)nc(C)cc1=O (stereo not given),55.4%
15,CS(=O)(=O)NC1CCCN(C(=O)Nc2cccnc2)C1 (stereo not given),37.3%
16,CCNC(=O)[C@@H]1C[C@@H](N)CN1C(=O)CCc1ccc(C)c(C)c1,15.3%
17,O=C(C1CC1)N1CC[C@@H]2[C@H](CC1)N(Cc1cccnc1)CCS2(=O)=O,-49.8%
18,CCn1nnc2c1C(COCCN(C)C)CN(Cc1ccco1)C2 (stereo not given),62.3%
19,CCOC(=O)NCCC(=O)NCc1ccnc(Oc2ccc(F)cc2)c1,21.5%
20,CN(Cc1cnn(C)c1)C(=O)NCCc1ccc2c(c1)OCO2,-24.75%
21,Fc1ccc(NCc2ncc[nH]2)cc1Br,58.1%
22,CN(CC(=O)N1CCN(c2ccccn2)CC1)c1ccc(Cl)cn1,-36.6%

row,Structure (SMILES),INHIBITION
1,O=C(CCNc1ncccn1)N1CCN(c2nccs2)CC1,45.7%
2,Cc1n[nH]c(CN2CCN(Cc3ccccc3)[C@@H]3CS(=O)(=O)C[C@@H]32)n1,18.9%
3,Cc1nc2c(c(NC(C)C)n1)CCN(C1CCOCC1)CC2,36.4%
4,CC(NC(=O)N1CCC(c2ccccc2)CC1)c1nncn1C (stereo not given),13.3%
5,Cc1oc(-c2ccsc2)nc1CC(=O)NCC(=O)Nc1cn[nH]c1,33%
6,CNc1ncc(C(=O)N2CCC3(CC2)Nc2ccccc2NC3=O)cn1,27.6%
7,O=C(NCC1CC1)C1=NOC2(CCN(S(=O)(=O)c3ccc(F)cc3)C2)C1 (stereo not given),-19.1%
8,O=C(C[C@@H]1COC[C@H]2CN(C(=O)c3ccccn3)C[C@@H]12)N1CCCC1,6.72%
9,Cc1ccc(-c2nc(CN3CCOCC3)no2)cc1N1CCNC1=O,30%
10,COC[C@@]12CC[C@@H](N3CCOCC3)C[C@H]1CCN(c1ncccn1)C2,53.5%
11,CC(=O)c1ccc(-n2ccc3nc(N4CCCC4)ncc3c2=O)cc1,-82.2%
12,NC(=O)CN1CCCC(c2cncc(Nc3ncccn3)n2)C1 (stereo not given),59%
13,COc1ccc(C)cc1C(C)NCc1cnnn1C (stereo not given),0.818%
14,Cc1cc(C)c2cc(C(=O)N3CCN(Cc4ccco4)CC3)[nH]c2c1,9.04%
15,CN1CCN(C2CCN(CCOc3ccc(Cl)cc3)CC2)C1=O,36.1%
16,CCN(CC)c1ncccc1CNCc1ccc(Cl)s1,49.4%
17,c1ccc(-c2cc(CN3CCCC(Cn4cncn4)C3)on2)cc1 (stereo not given),11.6%
18,CN1CCN(C(=O)NC2CCCC2)Cc2cccnc21,-29.3%
19,Cc1nc(-c2ccc(S(=O)(=O)N3CCCCC3)cc2)co1,6.09%
20,COc1ccc(Cl)cc1C(C(=O)O)N(C)Cc1ccon1 (stereo not given),-73.6%
21,Cc1csc(C2CCCN(C(=O)Cn3ccccc3=O)C2)n1 (stereo not given),-17.6%
22,O=C(Cc1csc(-c2ccccc2)n1)N[C@@H](C(=O)O)c1ccccc1,-3.11%
